Most compounds without a hit are left out; they make up all but 21% or so of the library.
Shiga toxin inh: blocks Shiga toxin action in Vero cells; Vero cells, Shiga toxin protein synthesis inhibition reporter; inhibition, % at 38.7 µM; 290,000 compounds, 9.2% hits; in the data active = inhibition mostly above about 28%, no sharp cut-off; inactive = mostly below about 43%; also: 0% is about no effect
Pf growth 96h: P. falciparum growth inhibition at 96 hour, primary screen for plastid delayed-death inhibitors | P. falciparum luciferase reporter growth, 96 h | Potency, µM (top dose mostly 28.7 µM), for the others: at the top dose activity change, negative = inhibition, actives largely listed as inhibitors | 320,000 compounds, 6.9% hits | AID 504834; also: potency is read from the fitted curve at half-maximal effect; % is scaled to controls: 0 for no effect and ±100 for the full control effect
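Readout is luminescence from an integrated firefly luciferase in P. falciparum. Red cells, 2% hematocrit and 0.05% parasitemia final, were cultured with compound through two parasite generations (96 hours) at 37 C, 5% CO2.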
FBPA Giardia inh: Giardia lamblia aldolase inhibition; A8B2U2; Potency, µM (top dose mostly 59.6 µM), for the others: at the highest dose activity, negative = inhibition, actives largely listed as inhibitors; purified Giardia FBPA; AID 2451; 290,000 compounds, 0.71% hits; also: potency is read from the fitted curve at half-maximal effect; % is scaled to controls: 0 for no effect and ±100 for the full control effect; nearly all actives have a fitted effect of over 55% in size
Target sequence (A8B2U2 whole entry, looked up): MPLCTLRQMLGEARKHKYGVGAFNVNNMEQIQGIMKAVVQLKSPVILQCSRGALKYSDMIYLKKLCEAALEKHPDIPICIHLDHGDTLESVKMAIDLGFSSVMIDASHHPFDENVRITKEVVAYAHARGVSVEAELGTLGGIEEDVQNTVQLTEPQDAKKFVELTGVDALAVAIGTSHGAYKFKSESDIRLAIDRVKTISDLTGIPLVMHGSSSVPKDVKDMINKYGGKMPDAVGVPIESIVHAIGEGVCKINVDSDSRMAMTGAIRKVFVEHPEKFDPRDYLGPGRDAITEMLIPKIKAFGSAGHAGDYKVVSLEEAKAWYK
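Giardia FBPA (40 nM reagent) was preincubated 10 min at RT with compound (up to 57.5 uM final), then substrate plus GAPDH/TPI/NAD/arsenate coupling system with diaphorase/resazurin was added; resorufin fluorescence (525/598 nm) was read after 20 min.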
Pf growth 48h: inhibits P. falciparum growth in the first generation, 48 h. P. falciparum luciferase growth in erythrocytes, 48 h. Potency, µM (doses to about 28.7 µM), inactives show at the highest dose activity change, negative = inhibition, most hits filed as inhibitors. 310,000 compounds, 5.9% hits. AID 504832; also: potency is read from the fitted curve at half-maximal effect; % is scaled to controls: 0 for no effect and ±100 for the full control effect
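Erythrocytes infected with P. falciparum carrying an integrated firefly luciferase reporter (2% hematocrit, 0.1% parasitemia final) were exposed to compounds in RPMI 1640 with 0.5% Albumax at 37 C, 5% CO2. Growth inhibition was scored as reduced luminescence.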
CHX counter: counter-screen for Shiga toxin inhibitors: cycloheximide protein synthesis inhibition; 300,000 compounds, 12% hits; max response, %; cell reporter, cycloheximide protein synthesis inhibition counterscreen; in the data active = max response mostly above about 13%, no sharp cut-off; inactive = mostly below about 14%; also: read at 38.3 µM for the half of the compounds with a filed dose; 0% is about no effect
NS1 function inh: blocks influenza NS1 protein function. 270,000 compounds, 0.4% hits. Potency, µM (series often up to 46.1 µM), inactives show top-dose activity, positive = more growth; calls by dose curve; also: potency is read from the fitted curve at half-maximal effect; actives are rising curves; nearly all actives have a fitted effect of over 50% in size
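Growth recovery, yeast-based: influenza A NS1 expressed in S. cerevisiae causes slow growth, and suppressors are detected by OD600. The parent strain without NS1 is used as positive control.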
An asterisk follows results filed as active. Unless noted, calls follow the shape of the dose curve; as a rule, active = well fitted curve in the direction sought with a large enough effect; inconclusive = small, poorly fitted or top-dose-only effect, or another doubt; inactive = no such curve, though single readings can be large; an effect the other way counts as inactive or inconclusive.

How did CCCCCCCNC(=O)C1(CC2CC(c3ccccc3)=NO2)CCN(C(=O)c2ccccc2)CC1 (stereo unspecified) do in these assays?
Pf growth 96h: 9.3µM*; Pf growth 48h: 12µM*

How did NC(=O)CCCCC1CCSS1 (stereo unspecified) do in these assays?
Pf growth 96h: 11µM*; Pf growth 48h: inconclusive

Results for O=C(NC1CCCC1)C(c1ccccn1)N(C(=O)c1csnn1)c1ccccc1Cl (stereo unspecified) ?
Shiga toxin inh: -8; Pf growth 96h: inconclusive; FBPA Giardia inh: -1%; Pf growth 48h: -6%; CHX counter: -7; NS1 function inh: 4%

How did COc1cccc2cc(C(=O)N3CCN(C(=O)c4ccco4)CC3)c(=O)oc12 do in these assays?
Shiga toxin inh: -10; FBPA Giardia inh: 0%; Pf growth 48h: 7%; CHX counter: -1; NS1 function inh: -5%

Results for Cn1c(=O)c2c(nc(Sc3ncnn3CC(=O)N3CCOCC3)n2C)n(C)c1=O ?
Shiga toxin inh: -18; Pf growth 96h: 0%; FBPA Giardia inh: 4%; Pf growth 48h: 4%; CHX counter: 1; NS1 function inh: 3%

How did COc1ccc(C(=O)NCCc2c[nH]c3ccccc23)cc1[N+](=O)[O-] do in these assays?
Shiga toxin inh: 3; Pf growth 96h: 13µM*; FBPA Giardia inh: 1%; Pf growth 48h: 0%; CHX counter: 7.4*; NS1 function inh: -3%

How did CC(C)C(=O)N1CCN(c2ccc(NC(=O)c3ccc([N+](=O)[O-])o3)cc2Cl)CC1 do in these assays?
Shiga toxin inh: -39; Pf growth 96h: inconclusive; FBPA Giardia inh: inconclusive; Pf growth 48h: 8%; CHX counter: -13

Results for O=C(COc1ccc(C(=S)N2CCCC2)cc1)Nc1ccccc1C(F)(F)F ?
Shiga toxin inh: -11; Pf growth 96h: inconclusive; FBPA Giardia inh: 2%; Pf growth 48h: 17%; CHX counter: -2; NS1 function inh: -24%

How did Cn1c2ccccc2c(=O)c2c(=O)n(C3CCCCCC3)c(C3CCCCC3)nc21 do in these assays?
Shiga toxin inh: -13; Pf growth 96h: 10µM*; FBPA Giardia inh: 3%; Pf growth 48h: 8.3µM*; CHX counter: -6; NS1 function inh: 6%

What do the screens show for `Nc1c(N(CCC2=CCCCC2)C(=O)Cc2ccccc2F)c(=O)[nH]c(=O)n1Cc1ccccc1`?
Pf growth 96h: -25%; Pf growth 48h: inconclusive

What do the screens show for `O=C(Nc1ccccc1)N1CC2(CCN(C(=O)c3cccc(F)c3)CC2)C1`?
FBPA Giardia inh: 5%

Results for Cc1ccc2nc(-c3ccccc3O)c(Nc3ccc4c(c3)OCCO4)n2c1 ?
Shiga toxin inh: -5; Pf growth 96h: 12µM*; FBPA Giardia inh: 9%; Pf growth 48h: 12µM*; CHX counter: -3; NS1 function inh: 19%

How did CCOc1ccc2c(c1)OC(c1ccc(OC)cc1)(C(F)(F)F)NC2=O (stereo unspecified) do in these assays?
Shiga toxin inh: 2; Pf growth 96h: inconclusive; FBPA Giardia inh: 0%; Pf growth 48h: inconclusive; CHX counter: 2; NS1 function inh: 2%

How did Cc1ccc(N(C(=O)c2ccccc2Cl)C2=NC(C)CS2)c(C)c1 (stereo unspecified) do in these assays?
Shiga toxin inh: 10; Pf growth 96h: 15µM*; FBPA Giardia inh: 3%; Pf growth 48h: inconclusive; CHX counter: 9; NS1 function inh: -4%

How did O=C(NCC1CCN(c2ccc(S(=O)(=O)N3CCOCC3)cc2)CC1)Nc1ccccc1F do in these assays?
Shiga toxin inh: -6; Pf growth 96h: 28%; FBPA Giardia inh: 5%; Pf growth 48h: inconclusive; CHX counter: -8; NS1 function inh: -15%

Results for CCOC(=O)c1cc2[nH]c3ccccc3c2[n+](-c2ccc([N+](=O)[O-])cc2)c1N ?
Shiga toxin inh: -6; Pf growth 96h: inconclusive; FBPA Giardia inh: 1%; Pf growth 48h: 3.7µM*; CHX counter: -2; NS1 function inh: -2%

How did C=CCn1c(SCC(=O)N2CC(=O)Nc3ccccc32)nc2scc(-c3ccccc3)c2c1=O do in these assays?
Shiga toxin inh: -19; Pf growth 96h: 4.7µM*; FBPA Giardia inh: -1%; Pf growth 48h: 8.3µM*; CHX counter: 2; NS1 function inh: inconclusive

Results for CCCCC(=O)Nc1cccc(NC(=O)CC)c1 ?
Shiga toxin inh: -5; Pf growth 96h: -9%; FBPA Giardia inh: 0%; Pf growth 48h: 11%; CHX counter: 2; NS1 function inh: 2%
